Source: PubChem
In the library only some 2.7% were active in any assay of this set; here they are far more common.
Tau fibril ThT – blocks human tau fibril formation measured by thioflavin T. Potency, µM (highest dose often 57.4 µM), for inactives: at the highest dose activity, negative = inhibition, usual class: inhibitors. recombinant tau K18 P301L, heparin-induced fibrillization, ThT fluorescence. 2.1% of 270,000 active. P10636; further: potency means the concentration at half of the fitted maximal effect; nearly all actives have a fitted effect of over 55% in size
Target sequence (P10636 561-689 P618L limits assumed): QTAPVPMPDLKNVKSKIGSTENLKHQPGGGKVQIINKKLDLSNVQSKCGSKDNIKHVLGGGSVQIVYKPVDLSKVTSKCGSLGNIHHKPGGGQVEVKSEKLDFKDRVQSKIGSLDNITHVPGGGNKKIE
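Aggregation was driven by heparin (20 uM final) acting on recombinant tau […] bearing P301L in 100 mM sodium acetate pH 7; fibrils were detected with Thioflavin T.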
Tau FP inhib – tau fibrillization inhibition (FP); Potency, µM (titrated, usually from 57.7 µM), for inactives: at the highest dose activity, negative = inhibition, most hits filed as inhibitors; P10636; 0.39% of 280,000 active; K18 P301L tau heparin fibrillization, Alexa594 FP, 6 h; further: potency means the concentration at half of the fitted maximal effect; nearly all actives have a fitted effect of over 55% in size
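Recombinant K18 P301L […], labeled with Alexa 594 at 0.24 uM over 15 uM unlabeled; heparin inducer 20 uM final; 37 C, 6 hr; FP endpoint.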
Tau fluor counter – counter-screen for tau fibril formation inhibitors; tau K18 P301L Alexa594 fluorescence, heparin fibrillization; Potency, µM (doses to about 57.7 µM), for inactives: at the highest dose activity change, negative = decrease; 0.93% of 280,000 active; AID 1463; further: potency means the concentration at half of the fitted maximal effect; nearly all actives have a fitted effect of over 55% in size
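Human tau K18 P301L (15 uM unlabeled, 0.24 uM Alexa 594-labeled) in 100 mM sodium acetate pH 7 with 20 uM heparin, 6 hr at 37 C. ThT 30 uM added, 1 hr ambient; Alexa 594 FP and total fluorescence read at 555/632 nm.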
Coupling enz – inhibits coupling enzyme system, counter-screen for aldolase hits; coupling enzyme system counterscreen, AmpLite Red fluorescence; activity change, negative = inhibition, % at 58.2 µM, hits read low; 0.67% of 290,000 active; AID 2472; in the data active means activity change below about -30%
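Compounds tested against the coupling enzymes alone at 57.5 uM final; readout was AmpLite Red fluorescence (525/598 nm) after 20 min at RT.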
Active calls of the source: *; ? = inconclusive; / = not tested or not shown; [ ] = dose if it differs, or a comment. Unless noted, the call rests on the fitted dose curve; in most records, active means well fitted curve in the direction sought with a large enough effect; inconclusive means small, poorly fitted or top-dose-only effect, or another doubt; inactive means no such curve, though single readings can be large; an effect the other way counts as inactive or inconclusive. On the % scale 0 is the no-effect control and ±100 the full control effect.

SMILES	Tau fibril ThT	Tau FP inhib	Tau fluor counter	Coupling enz
Nc1c(C(=O)NCC2CCCO2)c2nc3ccccc3nc2n1Cc1ccco1 (centres undefined)	?	?	?	-1
COc1ccc(CCNc2nc3c(c(=O)n(C)c(=O)n3C)n2Cc2ccc(F)cc2)cc1OC	-11%	15%	?	/
C=CCN1C(=O)NC(=O)/C(=C/c2ccc(OC)c(CSc3ccccn3)c2)C1=O	?	-9%	-7%	-4
CCOc1ccc(N2C(=O)/C(=C/c3ccc(C)o3)C(=O)NC2=S)cc1	/	/	/	7
COC(=O)[C@H]1C(=O)c2ccccc2O[C@@](C(=O)OC)(c2ccccc2)[C@@H]1c1ccccc1	-8%[11.5 µM]	-1%[11.6 µM]	-11%[11.6 µM]	1
CC(C)c1ccc(N2C(=O)NC(=O)/C(=C/c3cnc(-c4ccccc4)nc3)C2=O)cc1	16µM*	?	-23%	12
O=C1NC(=S)N(c2ccc(F)cc2)C(=O)/C1=C\c1ccoc1	18µM*	?	-21%	-7
Cc1cc(N2CCNCC2)nc2ccccc12	/	/	/	0
CSc1ncc(/C=C2/C(=O)NC(=O)N(C)C2=O)cn1	?	?	-23%	-3
O=C(Nc1ccc(Cl)c(C(F)(F)F)c1)C1CCCN(S(=O)(=O)c2cccc3cccnc23)C1 (centres undefined)	-1%	-19%	?	/
CCN1C(=O)/C(=C/c2ccc3c(c2)CCN3CCCCl)C(=O)NC1=S	18µM*	?	-11%	1
C/C(=N\NC(=O)c1ccccc1O)c1c(O)n(Cc2ccccc2)c(=O)[nH]c1=O	14µM*	13%	?	13
Nc1ccc(N)cc1	14µM*	?	?	-26
CCN(CC)c1ccc(C=C2C(=O)NC(=S)NC2=O)cc1	?	-7%	?	-26
Cc1ccc2nc(N3CCN(C)CC3)[nH]c2c1	3%	-5%	0%	-2
Cc1ccc(C)c(N2CCN(c3ncnc4onc(C)c34)CC2)c1	?	-9%	-20%	/
Cc1cc(C)cc(NC(=O)CSc2oc(-c3cccs3)nc2S(=O)(=O)c2ccc(Br)cc2)c1	-10%	-15%	?	/
COc1ccc2[nH]cc(CCN)c2c1	?	4%	0%	3
C/C(=C\c1ccc(N(C)C)cc1)[N+](=O)[O-]	13µM*	-6%	14µM*[quencher]	1
CCOC(=O)c1cccc(NC(=O)NCc2ccc3c(c2)CCN3C(=O)c2ccccc2)c1	-13%	?	?	/
COc1ccc(-n2c(=S)[nH]c3c(sc(=S)n3-c3ccccc3)c2=O)c(OC)c1	32µM*	?	-18%	1
COC(=O)[C@@H]1[C@@H](O)[C@@]2(O)c3c(OC)cc(OC)cc3O[C@@]2(c2ccc(OC)cc2)[C@H]1c1ccccc1	-9%[11.5 µM]	-5%[11.6 µM]	-10%[11.6 µM]	1
CCCCOCN(C(=O)CCl)c1c(CC)cccc1CC	/	/	/	-2
CCOP(=O)(C1=C(O)C(=O)C(C(C)(C)C)=CC1=O)c1ccccc1 (centres undefined)	22µM*	?	-22%	-13
CC(C)CN(CC(C)C)c1ccc(C=C2C(=O)NC(=S)NC2=O)cc1[N+](=O)[O-]	25µM*	?	?	-19
SMILES	Tau fibril ThT	Tau FP inhib	Tau fluor counter	Coupling enz
COC(=O)/C(C)=C\CC12OC(C)(C)C3CC(C=C4C(=O)c5c(OC)c6c(c(CC=C(C)C)c5OC431)OC(C)(CCC=C(C)C)C=C6)C2=O (centres undefined)	28µM*	?	-22%	-2
c1cncc(C2Nc3cccc4cccc(c34)N2)c1	13µM*	?	14µM*[quencher]	-15
N#CC(C#N)=NNc1ccc(S(N)(=O)=O)cc1	10µM*	-9%	-27%	7
N#Cc1c(/N=C/c2c(O)n(Cc3ccco3)c(=O)[nH]c2=O)sc2c1CCCC2	20µM*	?	-23%	-1
COc1ccc(-n2c(=O)[nH]c3ccccc3c2=O)c(OC)c1	-7%	4%	-15%	1
CCOC(=O)c1ccccc1NC(=O)N(Cc1ccc(CC)cc1)Cc1cn[nH]c1-c1ccc(OC)cc1	?	7%	-21%	/
COC[C@H]1OC(=O)c2coc3c2[C@@]1(C)C1=C(C3=O)[C@@H]2CCC(=O)[C@@]2(C)C[C@H]1OC(C)=O	14µM*	25µM*	?	/
COC(=O)C1C=C2c3cccc4[nH]cc(c34)CC2N(C)C1 (centres undefined)	18µM*	?	?	-34*
O=C1NC(=O)N(CCc2ccc(F)cc2)C(=O)/C1=C\C=C\c1ccccc1	28µM*	?	-19%	2
CCCOc1ccc(N2C(=O)CC(N3CC=C(c4ccccc4)CC3)C2=O)cc1 (centres undefined)	32µM*	?	-20%	1
CC1Oc2cc3c(-c4c(O)cc(O)c5c(O)c6c(cc45)OC(C)C(C)C6=O)c(O)cc(O)c3c(O)c2C(=O)C1C (centres undefined)	13µM*	?	13µM*[quencher]	-18
CC1(C)N(O)C(c2ccc(C(=O)O)cc2)=[N+]([O-])C1(C)C	?	-16%	-11%	-51*
CN(C)c1ccc(/C=C2/C(=O)NC(=O)N(CCc3ccc(F)cc3)C2=O)cc1	?	-10%	1%	1
Cc1cc(N2CCCCC2)nc2ccc(NC(=O)/C=C/c3ccc(OC(C)C)cc3)cc12	2.8µM*	5%	8.9µM*[quencher]	/
CN1CCN(c2ccc(S(C)(=O)=O)cc2[N+](=O)[O-])CC1	-3%	5%	0%	0
Cc1cccc(N2C(=O)/C(=C/c3ccc(CN(CCC#N)S(C)(=O)=O)o3)C(=O)NC2=S)c1	25µM*	?	-21%	-1
CCCCCCCCCC[n+]1cccc([C@@H]2CCCN2C)c1	/	/	/	-2
CC[C@@H](CO)NC(=O)[C@H]1C=C2c3cccc4[nH]cc(c34)C[C@H]2N(C)C1	?	-6%	?	-6
Cc1nn(CCC#N)c2c1P(=S)(N1CCCC1)OC(c1ccc(F)cc1)=N2 (centres undefined)	32µM*	?	-25%	2
C[C@@H]1C[C@H](C)C[C@H](C)[C@@H](O)CC(=O)O[C@H]([C@H]2CCC[C@H]2C(=O)O)C/C=C/C=C(/C#N)[C@H](O)[C@@H](C)C1	/	/	/	-2
CC1CCN(S(=O)(=O)c2ccc(NN=C(C#N)C#N)cc2)CC1	14µM*	-2%	?	6
CN1CCN(c2ccc([N+](=O)[O-])c3no[n+]([O-])c23)CC1	13µM*	?	?	-28
CCN(CCO)c1ccc(N=Cc2c(O)n(C)c(=S)[nH]c2=O)cc1	/	-2%	24%	-47*
CC1(C)[C@H](C(=O)O[C@H](C#N)c2cccc(Oc3ccccc3)c2)[C@@H]1C=C(Br)Br	/	/	/	0
O=c1[nH]c(O)c(N=Nc2cc([N+](=O)[O-])ccc2O)c(=O)[nH]1	14µM*	-5%	-17%	-2
Cn1nc(OC(=O)Nc2ccc(Cl)cc2)cc1C(F)(F)F	-9%	?	-19%	-1
COc1cc(/C=C/[N+](=O)[O-])ccc1OC(=O)c1cccnc1	/	/	/	0
